The labels stand for the following.
B1: PhoQ; a variant is named by its letters at X, in order, P23837 (parent)
chain: MKKLLRLFFPLSLRVRFLLATAAVVLVLSLAYGMVALIGYSVSFDKTTFRLLRGESNLFYTLAKWENNKLHVELPENIDKQSPTMTLIYDENGQLLWAQRDVPWLMKMIQPDWLKSNGFHEIEADVNDTSLLLSGDHSIQQQLQEVREDDDDAEMTHSVAVNVYPATSRMPKLTIVVVDTIPVELKSSYMVWSWFIYVLSANLLLVIPLLWVAAWWSLRPIEALAKEVRELEEHNRELLNPATTRELTSLVRNLNRLLKSERERYDKYRTTLTDLTHSLKTPLXXLQXXLRSLRSEKMSVSDAEPVMLEQISRISQQIGYYLHRASMRGGTLLSRELHPVAPLLDNLTSALNKVYQRKGVNISLDISPEISFVGEQNDFVEVMGNVLDNACKYCLEFVEISARQTDEHLYIVVEDDGPGIPLSKREVIFDRGQRVDTLRPGQGVGLAVAREITEQYEGKIVAGESMLGGARMEVIFGRQHSAPKDE

The full ranking holds about 140,000 sequences; the median of “enrichment ratio after two sorts for PhoP signalling” is about 0, and the highest 2% start at about 11. Shown is part of a subset that was picked to be rich in the highest values.

For 86 variants, enrichment ratio results are on record in a collection of fitness landscapes (doi:10.1126/science.1257360).

In this assay the parent is B1. The experiment in a line: enrichment ratio after two sorts for PhoP signalling (ratio (wild type AVST 3.29)); higher = more functional. The settings on record: with PhoP (E. coli).
Consider NCPV, for which the enrichment ratio was no more than 0.25.

As to LVVW, the enrichment ratio was no more than 0.25.

Take WDPT: the enrichment ratio is no more than 0.25.

YRQK: the enrichment ratio is no more than 0.25.

Regarding TMNF, the enrichment ratio was 14.7.

As for TMHK, the enrichment ratio is no more than 0.25.

Take TMNN: the enrichment ratio worked out at 34.

For the variant NNNF, the enrichment ratio is no more than 0.25.

NMNN: the enrichment ratio is no more than 0.25.

Regarding TMNL, the enrichment ratio is 5.04.

Turning to TMHG, the enrichment ratio was found to be 13.3.

Turning to TMNG, the enrichment ratio came out at 10.4.

For the variant KMNF, the enrichment ratio is no more than 0.25.

In the case of DTAT, the enrichment ratio is no more than 0.25.

For HKAG, the enrichment ratio is no more than 0.25.

Regarding YDNA, the enrichment ratio was no more than 0.25.

In the case of YEKP, the enrichment ratio is no more than 0.25.

For MQFY, the enrichment ratio was no more than 0.25.

Consider MQGD, for which the enrichment ratio is no more than 0.25.

As for MQFD, the enrichment ratio worked out at 14.7.

For the variant MQHF, the enrichment ratio was no more than 0.25.

Turning to KQFM, the enrichment ratio was no more than 0.25.

In the case of SQHY, the enrichment ratio is no more than 0.25.

Consider MQPI, for which the enrichment ratio is no more than 0.25.

With MQHY, the enrichment ratio came out at 12.6.

Turning to MQFM, the enrichment ratio was 12.3.

Take MQFA: the enrichment ratio is no more than 0.25.

On to QQHY, for which the enrichment ratio worked out at 21.2.

For the variant QHHY, the enrichment ratio is no more than 0.25.

Regarding SYVF, the enrichment ratio was found to be 0.277.

As to YEDQ, the enrichment ratio was no more than 0.25.

Regarding WFMA, the enrichment ratio was no more than 0.25.

Regarding HCRL, the enrichment ratio was no more than 0.25.

Take RTQY: the enrichment ratio is no more than 0.25.

As for VMWE, the enrichment ratio was no more than 0.25.

Regarding AGDA, the enrichment ratio is no more than 0.25.

Consider MQAE, for which the enrichment ratio was no more than 0.25.

For the variant MQAV, the enrichment ratio was found to be 18.4.

Consider MQSK, for which the enrichment ratio was no more than 0.25.

Turning to MQRM, the enrichment ratio was no more than 0.25.

Regarding MQFS, the enrichment ratio was determined as 3.3.

As to MQRA, the enrichment ratio is no more than 0.25.

Turning to MQGM, the enrichment ratio is no more than 0.25.

With MQWM, the enrichment ratio stood at 14.1.

For MQWI, the enrichment ratio came out at 14.4.

As for MQRV, the enrichment ratio was no more than 0.25.

Take MQFQ: the enrichment ratio was found to be 11.9.

Take MQFE: the enrichment ratio is no more than 0.25.

Turning to YMRM, the enrichment ratio is no more than 0.25.

With TCKP, the enrichment ratio is no more than 0.25.

Regarding RKYE, the enrichment ratio is no more than 0.25.

In the case of RKAI, the enrichment ratio is no more than 0.25.

As for SLME, the enrichment ratio came to 2.88.

On to HFYE, for which the enrichment ratio was no more than 0.25.

Turning to GSHY, the enrichment ratio is no more than 0.25.

As to QNET, the enrichment ratio was no more than 0.25.

As for QCSY, the enrichment ratio was no more than 0.25.

EMSY: the enrichment ratio is no more than 0.25.

GCLP: the enrichment ratio was 0.401.

For LLKQ, the enrichment ratio is no more than 0.25.

As for RVRE, the enrichment ratio is no more than 0.25.

On to SSMQ, for which the enrichment ratio is 11.5.

Take SYMQ: the enrichment ratio was no more than 0.25.

Regarding VVHP, the enrichment ratio was no more than 0.25.

On to KYMQ, for which the enrichment ratio was no more than 0.25.

With SLMQ, the enrichment ratio stood at 11.8.

With SRMQ, the enrichment ratio is no more than 0.25.

For the variant TLMQ, the enrichment ratio is no more than 0.25.

SIMQ: the enrichment ratio is 33.3.

Consider KLMQ, for which the enrichment ratio was no more than 0.25.

With VYMQ, the enrichment ratio is no more than 0.25.

Take VVMQ: the enrichment ratio worked out at 13.3.

With FSMQ, the enrichment ratio was found to be 3.93.

For LNVR, the enrichment ratio was no more than 0.25.

As for KVQP, the enrichment ratio is no more than 0.25.

Take FGEF: the enrichment ratio was no more than 0.25.

With ATMQ, the enrichment ratio was determined as 3.23.

For PWPQ, the enrichment ratio is no more than 0.25.

In the case of PECM, the enrichment ratio is no more than 0.25.

On to VWYR, for which the enrichment ratio is no more than 0.25.

As to STMQ, the enrichment ratio turned out to be 12.

In the case of SWMQ, the enrichment ratio was no more than 0.25.

As for NSMQ, the enrichment ratio was no more than 0.25.

Take TSMQ: the enrichment ratio worked out at 13.9.

As for KSMQ, the enrichment ratio is no more than 0.25.

Consider SQMQ, for which the enrichment ratio came out at 7.7.
